Measurements published in PubChem BioAssay.
Unmarked numbers belong to inactive results.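 How the source made its calls: active means compounds whose cell count with miR-34 switched on is under 0.7 times the count with it off; inactive means the rest.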

Test: sensitizers of A549 cells to miR-34 induction, primary screen, imaging, A549 dox-inducible miR-34, nuclei and caspase counts (AID 1347080); further: test concentration not given here
Details: A549 miR-34 inducible, Hoechst nuclei count, 48 h; active compounds read low; cell number ratio, induced over uninduced

Structure (SMILES)	fold change
Nc1nc2[nH]c(=O)cnc2c(=O)[nH]1	1.09
O=[N+]([O-])c1ccc(CNc2nc(NCc3cccc(C(F)(F)F)c3)nc3nc[nH]c23)cc1	1.02
N[C@@H](Cc1cnc[nH]1)C(=O)O	0.99
CC1(C)CCC(NC(=O)[C@@H](N)CCC(=O)O)CC1	1.1
C#CC(N)CCC(=O)O (stereo not given)	1.04
C=CCN1CCc2c(cc(O)c(O)c2Br)[C@@H](c2ccccc2)C1	1.09
N=C(N)c1ccc(N)cc1	0.998
O=C1C2C=CC=CC2=NC(=S)N1CCN1CCC(=C(c2ccc(F)cc2)c2ccc(F)cc2)CC1 (stereo not given)	0.996
N.N.O=C(O)C1(C(=O)O)CCC1.[Pt+2]	1.04
[Li+]	0.887
COc1cc2c(CCNC(C)=O)c[nH]c2cc1O	0.921
OC1(c2ccc(Cl)cc2)CCN(Cc2c[nH]c3ccccc23)CC1	1.01
N=C(N)c1ccccc1	1.03
CC(=O)SCC[N+](C)(C)C	1.01
COc1cccc(C(=O)NCCN2CCN(c3ccc(Cl)cc3)CC2)c1	1.02
OCC1NCC(O)C(O)C1O (stereo not given)	0.93
C=C/C(C)=C/[C@@]1(C)SC(=O)C(C)=C1O	1.05
CCCOC(=O)c1c(-c2ccccc2)nc(CC)c(C(=O)SCC)c1CCC	1.01
Oc1ccc(C2CNCc3sccc32)cc1O (stereo not given)	0.942
Nc1ncnc2c1nc(Sc1ccc(Cl)cc1)n2C1OC2COP(=O)(O)O[C@@H]2[C@@H]1O (stereo not given in full)	1.01
